T_cruzi_growth-1: T. cruzi intracellular proliferation inhibitors, primary screen, cell-based, beta-gal Tulahuen parasites, NIH3T3 host, luminescence; T. cruzi beta-gal in NIH3T3, GalScreen luminescence, 90 h; inhibition, % at 8.34 µM; hit rate 5.9% among 77,000; AID 624255, 2012;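 active = mean inhibition above about 93%, with at least 55% of replicates each passing it, limit read from the data, passing the limit was not always enough; inconclusive = only one of those two conditions holds; inactive = neither condition holds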
C_diff_HTS: C. difficile growth inhibitors, primary screen, HTS; AID 1259249, 2017; Clostridium difficile clinical isolate growth, OD600, 24 h; active compounds read low; hit rate 0.25% among 86,000; growth activity, negative = inhibition, % at 16 µg/mL (by protocol);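 active = mean growth activity at or below -80% and every replicate also at or below -80%; inconclusive = mean at or below -80% but some replicate above -80%; inactive = mean growth activity above -80%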;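 note: 0% = DMSO wells and -100% = levofloxacin 16 µg/mL wells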
Pf_Dd2_growth: P. falciparum Dd2 growth inhibitors, primary screen, SYBR Green fluorescence, single dose replicates. AID 1159554, 2015. activity change, % at 10 µM. 72 h; active compounds read low. hit rate 2.3% among 94,000; in the data active = activity change below about -80%; inconclusive = no clear call, values can overlap the other calls
T_cruzi_growth-2: T. cruzi intracellular proliferation inhibitors, confirmation, cell-based, NIH3T3 host, beta-gal parasite, luminescence, cherry-pick | shares compounds with T_cruzi_growth-1 | T. cruzi beta-gal in NIH3T3, GalScreen luminescence, 90 h | inhibition, % at 8.35 µM | hit rate 72% among 5,600 | AID 651739, 2012;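 active = mean replicate inhibition above about 95% and at least 55% of replicates individually reaching it, limit read from the data; inconclusive = only one of the two criteria is met; inactive = neither criterion is met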
T_cruzi_growth-3: inhibitors of intracellular T. cruzi replication, confirmation, NIH3T3 host cells, beta-gal parasites, cherry-pick, set 2; shares compounds with T_cruzi_growth-1; T. cruzi beta-gal in NIH3T3, GalScreen luminescence, 90 h; inhibition, % at 2.09 µM; hit rate 21% among 5,600;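 active = mean inhibition above about 95%, with at least 55% of replicates also reaching it, limit read from the data; inconclusive = meets just one of the two conditions; inactive = meets neither condition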;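 note: plate controls were neutral control median for no effect and positive control median for full effect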
NIH3T3_tox: cytotoxicity in mouse NIH/3T3 fibroblasts, confirmation, cytotoxicity control for T. cruzi proliferation inhibitor project, cell-based, cherry-pick, single point. shares compounds with T_cruzi_growth-1. NIH/3T3 viability, CellTiter-Glo ATP luminescence, 90 h. cytotoxicity (signal decrease), % at 8.35 µM. hit rate 14% among 5,600;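 active = mean signal decrease across replicates above about 35% based on untreated-well scatter, with enough replicates individually passing, limit read from the data; inconclusive = no rule stated though some were filed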;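 note: 0% = median of neutral control wells and 100% = median of positive control wells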
3T3_cytotox_2: NIH/3T3 fibroblast cytotoxicity, confirmation, cytotoxicity control, cell-based, cherry-pick, single point, set 2 | shares compounds with T_cruzi_growth-1 | NIH/3T3 viability, CellTiter-Glo ATP luminescence, 90 h | inhibition, % at 24.9 µM | hit rate 56% among 5,600;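 active = mean loss of cell viability signal at or above a set limit, and enough replicates individually reaching it; inconclusive = meets only the mean limit or only the replicate share; inactive = meets neither condition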;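 note: 0% = median of neutral control wells and 100% = median of positive control wells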
The depositor's hits bear a star; ? = inconclusive; nt = no result shown. The list is not random: actives were taken first. Their share in the collection is about 6.7%.

SMILES T_cruzi_growth-1 C_diff_HTS Pf_Dd2_growth T_cruzi_growth-2 T_cruzi_growth-3 NIH3T3_tox 3T3_cytotox_2
C[C@H](CO)N1C[C@H](C)[C@H](CN(C)Cc2cccnc2)Oc2cc(-c3ccncc3)ccc2S1(=O)=O 71 6 2 nt nt nt nt
C[C@H]1CCCCO[C@@H](CN(C)C(=O)Nc2ccc3c(c2)OCO3)[C@@H](C)CN([C@@H](C)CO)C(=O)c2cc(NC(=O)Nc3ccc(F)cc3)ccc2O1 103* 5 -56 106* 75 -1 -9
Cc1ccc(S(=O)(=O)N(C)C[C@@H]2Oc3ncc(C#CCC(C)C)cc3C(=O)N([C@H](C)CO)C[C@@H]2C)cc1 105* -11 -43 105* 61 23 64*
CCN1[C@@H]2c3ccc(-c4ccccc4OC)c(=O)n3C[C@@H]2[C@@H](CO)[C@@H]1C(=O)NCCCN(C)C nt 0 16 nt nt nt nt
COc1ccc(NC(=O)Nc2ccc3c(c2)C(=O)N([C@@H](C)CO)C[C@@H](C)[C@H](CN(C)Cc2ccc4c(c2)OCO4)OCCCC[C@H](C)O3)cc1 76 4 -60 nt nt nt nt
CCCNC(=O)N[C@@H]1C=C[C@@H](CC(=O)NC2CCCCC2)O[C@H]1CO -44 nt 24 nt nt nt nt
COc1ccc(C#Cc2ccc([C@@H]3[C@@H](CO)N4CCCCN(C(=O)Nc5ccccc5F)C[C@H]34)cc2)cc1 103 6 ? nt nt nt nt
COc1ccc(NC(=O)N2C[C@@H](O)COC[C@H]3O[C@@H](CC(=O)NC4Cc5ccccc5C4)CC[C@@H]32)cc1 67 nt -10 nt nt nt nt
COc1cccc(S(=O)(=O)N(C)C[C@@H]2OCc3ccccc3-c3c(n(C)c4ccccc34)C(=O)N([C@@H](C)CO)C[C@H]2C)c1 63 -6 -7 nt nt nt nt
OC[C@@H]1[C@H](c2ccc(-c3ccc(F)cc3)cc2)[C@H]2CN(CCC(F)(F)F)CCCCN12 75 38 -75 nt nt nt nt
O=C(N[C@@H]1CC[C@@H](CC(=O)N2CCCCC2)O[C@@H]1CO)c1ccccn1 -31 1 13 nt nt nt nt
C[C@@H]1CCCCO[C@H](CN(C)C(=O)Nc2ccccc2)[C@@H](C)CN([C@@H](C)CO)C(=O)c2cc(NC(=O)Cc3ccccc3)ccc2O1 21 nt -52 nt nt nt nt
O=C(C[C@@H]1C[C@@H]2c3cc(NC(=O)Nc4ccccc4F)ccc3O[C@@H]2[C@H](CO)O1)NC1CCCCC1 -10 -13 -3 nt nt nt nt
C[C@H]1CN([C@@H](C)CO)S(=O)(=O)c2ccc(-c3ccccc3F)cc2O[C@H]1CN(C)Cc1cccnc1 95* 2 -31 99* 84 67* 49*
COc1ccc(C#Cc2ccc([C@H]3[C@H]4CN(C(=O)Nc5cccc(F)c5)CCCCN4[C@H]3CO)cc2)cc1 113* 17 -29 104* 85 1 15
Cc1cccc(-c2ccc([C@H]3[C@@H](CO)N4CCCCN(C(=O)c5cccnc5)C[C@H]34)cc2)c1 114* 0 25 96* 75 10 ?
COc1ccc2c3c([nH]c2c1)[C@@H](CO)N(C(=O)c1cccnc1)CC31CN(C(=O)NC(C)C)C1 nt -1 17 nt nt nt nt
O=C(C[C@@H]1C[C@H]2c3cc(NS(=O)(=O)c4ccccc4)ccc3O[C@H]2[C@@H](CO)O1)N1CCOCC1 46 -8 -2 nt nt nt nt
CCS(=O)(=O)N1CCCCN2[C@H](C1)[C@H](c1ccc(-c3cccc(C#N)c3)cc1)[C@@H]2CO 107* -1 -43 25 -15 11 20
C[C@@H]1CN([C@@H](C)CO)C(=O)c2cc(NC(=O)Cc3cn(C)c4ccccc34)ccc2O[C@@H]1CN(C)Cc1ccncc1 30 -9 -14 nt nt nt nt
COCC(=O)Nc1ccc2c(c1)OC[C@H](C)N(C(=O)c1cnccn1)C[C@H](C)[C@@H](OC)CN(C)C2=O nt -9 43 nt nt nt nt
CO[C@@H]1CN(C)C(=O)c2ccc(NC(=O)c3nc4ccccc4s3)cc2OC[C@@H](C)N(Cc2cccnc2)C[C@@H]1C 102* -2 -63 109* ? -17 43*
C[C@H]1CCCCO[C@@H](CN(C)Cc2ccc(C(=O)O)cc2)[C@@H](C)CN([C@@H](C)CO)C(=O)c2cc(NS(=O)(=O)c3ccc(Cl)cc3)ccc2O1 13 -5 -45 nt nt nt nt
O=C(Nc1ccc2c(c1)OCO2)N[C@@H]1CC[C@H](CCNC(=O)C2CCCC2)O[C@H]1CO nt -2 -1 nt nt nt nt
C[C@H](CO)N1C[C@H](C)[C@H](CN(C)C(=O)NC2CCCCC2)Oc2cc(/C=C/c3ccccc3)ccc2S1(=O)=O nt 8 -33 nt nt nt nt
SMILES T_cruzi_growth-1 C_diff_HTS Pf_Dd2_growth T_cruzi_growth-2 T_cruzi_growth-3 NIH3T3_tox 3T3_cytotox_2
C[C@@H]1CN([C@H](C)CO)C(=O)c2cc(NC(=O)Nc3cccc4ccccc34)ccc2O[C@@H](C)CCCCO[C@H]1CN(C)S(=O)(=O)c1ccccc1 -33 -2 -33 nt nt nt nt
O=C(C[C@H]1C=C[C@H](NC(=O)C2CC2)[C@@H](CO)O1)NCCCN1CCOCC1 nt 1 11 nt nt nt nt
CCCc1cn([C@H]2C[C@@H]3O[C@@H](CO)CC[C@@H]3O[C@@H]2CCc2ccc(-c3ccc(OC)cc3)cc2)nn1 nt -6 ? nt nt nt nt
C[C@@H]1CN([C@H](C)CO)C(=O)c2cc(NC(=O)NC3CCCCC3)ccc2O[C@@H]1CN(C)Cc1ccc2c(c1)OCO2 22 -5 -30 nt nt nt nt
O=C(CN1CCOCC1)N1CCCCN2[C@H](CO)[C@H](c3ccc(C#Cc4ccccc4)cc3)[C@@H]2C1 103* -17 15 106* 30 41* 67*
N#C[C@H]1[C@H](c2ccc(C#CC3(O)CCCC3)cc2)[C@H](CO)N1C(=O)C1CCC1 100* 4 -45 107* 66 15 64*
CN(C)CC(=O)N1[C@H](C#N)[C@@H](c2ccc(C#CC3CCCCC3)cc2)[C@H]1CO 109* 0 -21 107* 73 1 102*
COc1ccc(S(=O)(=O)N(C)C[C@@H]2Oc3c(NC(=O)Nc4cccc5ccccc45)cccc3C(=O)N([C@@H](C)CO)C[C@@H]2C)cc1 109* 7 -48 33 -16 -4 49*
CO[C@@H]1CN(C)C(=O)c2ccc(NC(=O)Cc3ccccc3)cc2OC[C@@H](C)N(C(=O)c2ccccc2F)C[C@@H]1C ? nt -58 nt nt nt nt

High-throughput results (PubChem)
